Experimental data published in ChEMBL document CHEMBL4513216, “Probing the Open Global Health Chemical Diversity Library for Multistage-Active Starting Points for Next-Generation Antimalarials” (ACS Infect Dis, 2020).
Among all 69,000 compounds or so, about 8,600 (12%) showed an effect of 50% or more. The sample as a whole holds a higher share of strong results than the screen did.

What follows are molecules tested on Plasmodium berghei (assay: Screen against P. berghei liver stage (PbLuc), transformed with Luciferase, at 10uM). Details: tested at 10 uM.
Type: functional, HepG2
For `CCOC(=O)CC1CCCCN1C(=O)c1cccc2ccnn12` (centres undefined), the INHIBITION was -22.1%.
Molecule `CC(C)C(=O)N1CCC(Cc2nccnc2Nc2ccccn2)CC1` has an INHIBITION of 23.4%.
In the case of `c1ccc(-c2nnc3n2CCN(Cc2ccc4c(c2)OCCO4)C3)cc1`, the INHIBITION is reported as 33.7%.
`COc1cccc(OC2CN(C(=O)Cn3nc4ccccc4n3)C2)c1` gave an INHIBITION of 28.7%.
`CC(C)NC(=O)N1CCCCC1c1nnc2n1CCNC2` (centres undefined) gave an INHIBITION of 54.9%.
For `NC(=O)C1=NC2=NS(=O)(=O)c3ccccc3N2N1Cc1ccc(Cl)cc1`, the INHIBITION was 59.7%.
`CNCc1ccc([C@@H]2CN(C)C[C@H]2C(N)=O)cc1` gave an INHIBITION of 49.5%.
With `O=C(NCCCn1nc2ccccn2c1=O)NCCC1CCC1` the INHIBITION was 37.9%.
With `Cc1noc2ncc(C(=O)N3CCCC3c3ccsc3)cc12` (centres undefined) the INHIBITION was -7.35%.
For `CCCS(=O)(=O)NC1CCN(c2cccc(F)c2C#N)CC1`, the INHIBITION was 25.4%.
In the case of `Cc1cccc(CN2CCC3(CC2)CC(Oc2cccnc2)C3)n1`, the INHIBITION is reported as 0.923%.
For `COc1ccc(NC(C)C(=O)N2CCN(c3ccccc3)CC2)cn1` (centres undefined), the INHIBITION was 21.6%.
`O=C(O)c1nnn(-c2ccccc2F)c1-c1ccncc1` showed an INHIBITION of 50.7%.
`Cc1n[nH]c(C)c1NC(=O)CN1CCCC1c1c(C)nn(C)c1C` (centres undefined) gave an INHIBITION of 9.54%.
In the case of `CC(C)COC(=O)N1CCCN(C(=O)c2ccnc(N(C)C)c2)CC1`, the INHIBITION is reported as 33.4%.
For `NCc1ccnc(Oc2ccc(F)cc2)c1`, the INHIBITION was 82.9%.
For `CC(NC(=O)NCc1cccnc1N(C)C)c1cccs1` (centres undefined), the INHIBITION was 37.9%.
For `COc1ccc(NC(=O)NCC(O)c2ccccc2F)c(OC)c1` (centres undefined), the INHIBITION was 3.15%.
With `Cn1cc(CN2CCCC3(CCN3S(C)(=O)=O)C2)cn1` (centres undefined) the INHIBITION was 28.7%.
Molecule `CC(C)C(O)CNC(=O)CCCc1ccccn1` (centres undefined) has an INHIBITION of 15.5%.
`CC[C@H]1N(CC2CCC2)CCC[C@]12CCC(=O)N2Cc1ccncc1` showed an INHIBITION of 19.8%.
`O=C(CNC(=O)C1CC1)NCc1ccc(Cl)s1` was tested, and the INHIBITION was -56.4%.
For `COc1cc2c(cc1C(=O)N1CCCCC1c1ccccn1)CCC2` (centres undefined), the INHIBITION was 11.6%.
`Cc1cnn(C2CN(CC(=O)NCCc3ccccc3)C2)c1` was tested, and the INHIBITION was 27.4%.
In the case of `COC(=O)CN(C(=O)c1ccc(Cl)cn1)c1cccc(F)c1`, the INHIBITION is reported as 33.1%.
For `O=C1CO[C@@H]2CN(CC3CCOCC3)C[C@H]2N1CC1CC1`, the INHIBITION was 37.5%.
For `O=C(Cn1c(=O)oc2ccccc21)N1Cc2cncnc2C1`, the INHIBITION was 15.4%.
Work on `COCCN1CCC(CN(C)c2nc3c(s2)c(C)nn3C)C1` (centres undefined) yielded an INHIBITION of 48.5%.
`CSCCCN1CCCC1c1noc(C(C)C)n1` (centres undefined) was tested, and the INHIBITION was 1.18%.
With `Oc1nc(N2CCOCC2)nc2nccc(-c3ccccn3)c12` the INHIBITION was -21.3%.
For `COc1ccccc1OCCCc1cc(C#N)ccn1`, the INHIBITION was 45.7%.
In the case of `Cc1nc(S(=O)(=O)N2CCSCC2)cn1C`, the INHIBITION is reported as -50.7%.
Work on `CN(C)CCn1c(=O)n(C)c(=O)c2ccccc21` yielded an INHIBITION of -40.3%.
With `Cn1cnnc1C1CCN(C(=O)CCOc2ccc(Cl)cc2)CC1` the INHIBITION was 11.9%.
`CCS(=O)(=O)CCN1CCC(N(C)Cc2noc(C(C)C)n2)C1` (centres undefined) gave an INHIBITION of 21.2%.
Work on `CS(=O)(=O)c1ccc(CNc2nccc(C(F)(F)F)n2)cc1` yielded an INHIBITION of -33.9%.
Molecule `CCNc1cc2c(nn1)CCN(C(=O)C(C)c1c(C)noc1C)C2` (centres undefined) has an INHIBITION of 31.9%.
In the case of `CC(=O)N1CCc2ccc(S(=O)(=O)N3CCCCC3C)cc21` (centres undefined), the INHIBITION is reported as -0.178%.
Molecule `Cc1ccc(OCCC(=O)NC2CCc3nccn3C2)cc1` (centres undefined) has an INHIBITION of 22.1%.
`CCOC(=O)CCCNc1nc(C(C)(C)C)nc2c1cnn2C` was tested, and the INHIBITION was 27.9%.
`Cc1ccc(NCc2cn3c(n2)CN(Cc2ccc(C)o2)CC3)nn1` showed an INHIBITION of 29.8%.
For `COc1cc(N2CCC3(CC2)CN(S(C)(=O)=O)c2ccccc23)ncn1`, the INHIBITION was 46.4%.
For `CN1CCN(C(=O)c2cc(-c3cnc(N4CCCC4)nc3)cn2C)CC1`, the INHIBITION was -2.17%.
In the case of `O=C(NCC(F)(F)F)c1ccc(-n2cncn2)nn1`, the INHIBITION is reported as -17.8%.
`Cc1ccccc1C(=O)N1CC[C@@H]2CN(c3ncccn3)CCO[C@@H]2C1` showed an INHIBITION of 47.4%.
With `CCn1cc(CN2CCCC(COc3ccc(F)cc3)C2)cn1` (centres undefined) the INHIBITION was 74%.
For `CCOc1ncccc1CNC(=O)Nc1ccc(OC)c(OC)c1`, the INHIBITION was -49.5%.
`O=C(c1cnc[nH]1)N1CCC(Oc2cccnc2)CC1` showed an INHIBITION of 55.9%.
Molecule `O=C(NCC1(O)CCOCC1)c1ccc(F)cc1` has an INHIBITION of 54.8%.
`CC(=O)N(Cc1noc(C2CC2)n1)C1CCN(CC2CCOCC2)C1` (centres undefined) was tested, and the INHIBITION was 56.6%.
In the case of `CC(C)N1[C@H](CN2CCCC2)C[C@@H]2CN(Cc3ccoc3)CC[C@@H]21`, the INHIBITION is reported as -75.9%.
Molecule `O=C(NCCc1ccccn1)[C@@H]1CC[C@@H]2[C@@H](CCN2Cc2ccoc2)O1` has an INHIBITION of 59.9%.
Work on `CC1NC(=O)COC12CCN(C(=O)Cc1ccsc1)CC2` (centres undefined) yielded an INHIBITION of -28.6%.
In the case of `Cc1ccc(N2CCC(NC(C)c3cccs3)CC2)nc1` (centres undefined), the INHIBITION is reported as 22.9%.
